# Assay results: PubChem BioAssay (Tox21)
# Records with an inconclusive call do not appear. Where a call stands in place of a potency, no number is given. The source made the active and inactive calls. The call rests on the fitted dose curve.
# Molecular target: Beta-2 adrenergic receptor (Homo sapiens) (UniProt P07550)
# Test: Adrenergic beta2 receptor (ADRB2) small molecule agonists, cell-based qHTS assay (AID 1963593);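 further: CHO cells stably overexpressing human ADRB2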
# Outline: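 CHO cells stably over-expressing ADRB2 were plated overnight at 37C, then dosed with compounds plus a stimulation mix containing 100uM IBMX and 25uM Ro-20-1724 for 0.5hr at room temperature. cAMP was measured by HTRF competition, 1hr.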
# Sequence of Beta-2 adrenergic receptor (Homo sapiens) (P07550 whole entry, looked up): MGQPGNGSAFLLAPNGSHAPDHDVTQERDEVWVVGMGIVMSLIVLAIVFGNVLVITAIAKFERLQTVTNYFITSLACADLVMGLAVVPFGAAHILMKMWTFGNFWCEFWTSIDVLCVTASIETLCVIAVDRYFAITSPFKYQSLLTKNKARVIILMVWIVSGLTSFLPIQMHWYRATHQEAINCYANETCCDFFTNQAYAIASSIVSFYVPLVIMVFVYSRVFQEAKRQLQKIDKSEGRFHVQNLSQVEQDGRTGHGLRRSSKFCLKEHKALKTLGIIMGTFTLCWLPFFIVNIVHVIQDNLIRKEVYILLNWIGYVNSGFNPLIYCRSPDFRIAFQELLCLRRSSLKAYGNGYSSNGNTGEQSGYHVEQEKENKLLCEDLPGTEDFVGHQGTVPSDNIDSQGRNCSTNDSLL
row,SMILES,Potency
1,OCCc1ccccc1,inactive
2,CC(CCl)OP(=O)(OC(C)CCl)OC(C)CCl (stereo not given),inactive
3,NCCN,inactive
4,COc1ccc([C@@H]2CC(=O)c3c(O)cc(O[C@@H]4O[C@H](CO[C@@H]5O[C@@H](C)[C@H](O)[C@@H](O)[C@H]5O)[C@@H](O)[C@H](O)[C@H]4O)cc3O2)cc1OC,inactive
5,Cc1ncc[nH]1,inactive
6,CCCCCCCC/C=C\CCCCCCCC(=O)O,inactive
7,O=C(O)c1ccc(O)cc1,inactive
8,CCNc1cccc(C)c1,inactive
9,CCCCCCCCCCCCS,inactive
10,C[Si](C)(C)N[Si](C)(C)C,inactive
11,Cc1ccccc1Cl,inactive
12,CC(=O)N[C@@H](CS)C(=O)O,inactive
13,C=CCNCC=C,inactive
14,CCCCCCCCCCCCCC(=O)OC(C)C,inactive
15,CCc1ccccc1CC,inactive
16,C1COCCN1,inactive
17,Cc1ccc(C)c(O)c1C,inactive
18,C=C(C)CC(C)(C)C,inactive
19,CSc1ccc(Cl)cc1,inactive
20,CC(=O)[C@H]1CC[C@H]2[C@@H]3CC=C4C[C@@H](O)CC[C@]4(C)[C@H]3CC[C@]12C,inactive
21,CC(=O)CC(=O)N(C)C,inactive
22,Cc1cccc2ccccc12,inactive
23,NCCS(=O)(=O)O,inactive

row,SMILES,Potency
1,COc1ccc(OC)cc1,inactive
2,Cc1ccc([N+](=O)[O-])cc1N,inactive
3,CCCN(CCC)C(=O)SCC,inactive
4,CCCCCCCCCC,inactive
5,C/C=C/c1ccc(OCC)c(O)c1,inactive
6,Cc1ccc(S(=O)(=O)O)cc1C,inactive
7,CCCCNS(=O)(=O)c1ccccc1,inactive
8,Cc1ccc2c(n1)Oc1ccc(C(C)C(=O)OCC(=O)N(C)C)cc1C2 (stereo not given),inactive
9,NC(=S)NNC(N)=S,inactive
10,Cc1ccc2c(c1)C(=O)OC2=O,inactive
11,Cc1cc(C)c(C)cc1C,inactive
12,C=C(C)C1CC=C(C)C(OC(C)=O)C1 (stereo not given),inactive
13,CC(=O)OCc1ccc2c(c1)OCO2,inactive
14,Cc1ccc(S(=O)(=O)NCl)cc1,inactive
15,OCC(O)CS (stereo not given),inactive
16,CC1(C)O[C@@H]2[C@@H](CO[C@@]3(COS(N)(=O)=O)OC(C)(C)O[C@@H]23)O1,inactive
17,Cc1ccc(O)c(-n2nc3ccccc3n2)c1,inactive
18,c1ccc2[nH]cnc2c1,inactive
19,CCCOC(=O)NCCCN(C)C,inactive
20,C=C(C)C(=O)OCC(C)C,inactive
21,CCCCCCC=O,inactive
22,COC(=O)C1CCC(C(=O)OC)CC1 (stereo not given),inactive
23,CCCCCCCCO,inactive

row,SMILES,Potency
1,COCC(C)N (stereo not given),inactive
2,C1N2CN3CN1CN(C2)C3,inactive
3,c1ccc2cc(Nc3ccc(Nc4ccc5ccccc5c4)cc3)ccc2c1,inactive
4,CN(C)CCC(c1ccccc1)c1ccccn1 (stereo not given),inactive
5,CCCCC/C=C\C/C=C\CCCCCCCC(=O)OC,inactive
6,CCCCCCCCCCCCCCCC(=O)O,inactive
7,OB(O)O,inactive
8,CC(C)c1ccc(C(C)C)cc1,inactive
9,C=C[Si](OCCOC)(OCCOC)OCCOC,inactive
10,CN(C)CCCN,inactive
11,C=C(C)C(N)=O,inactive
12,CCCCCCCCOc1ccc(C(=O)c2ccccc2)c(O)c1,inactive
13,CC(=O)CC/C=C(\C)CCC=C(C)C,inactive
14,O=S1(=O)CCCO1,inactive
15,C=C(C)C1CC=C(C)CC1 (stereo not given),inactive
16,C=CC(=O)OCCC(=O)O,inactive
17,NC(N)=S,inactive
18,Brc1nc2ccccc2s1,inactive
19,Nc1ccc(Cl)cc1Cl,inactive
20,Cc1ccc([N+](=O)[O-])c(C)c1,inactive
21,CC[Si](OC(C)=O)(OC(C)=O)OC(C)=O,inactive
22,Nc1nc2ncc(CNc3ccc(C(=O)N[C@@H](CCC(=O)O)C(=O)O)cc3)nc2c(=O)[nH]1,inactive
23,CC1COC(=O)O1 (stereo not given),inactive

row,SMILES,Potency
1,CCCCCCCC(=O)OCC(O)CO (stereo not given),inactive
2,Clc1ccccn1,inactive
3,O=C1CCc2ccccc2O1,inactive
4,CC(=O)Nc1ccc(CC(=O)O)cc1,inactive
5,CCC(O)OCCCOC (stereo not given),inactive
6,CCO[Si](CCCNC(N)=O)(OCC)OCC,inactive
7,C/C=C(C)/C=C/C=C(C)C,inactive
8,COc1ccc(CCC(C)=O)cc1,inactive
9,CCCCCC1C(=O)CCC1CC(=O)OC (stereo not given),inactive
10,Cc1cc(C(C)(C)C)c(O)c(C(C)(C)C)c1,inactive
11,CCc1cccc(C)c1N,inactive
12,C=CCCCCCCCCC(=O)O,inactive
13,c1ccc2cc3ccccc3cc2c1,inactive
14,COc1cc(C=O)ccc1O,inactive
15,CN(C)CCOC(=O)COc1ccc(Cl)cc1,inactive
16,OC[C@]1(O)OC[C@@H](O)[C@H](O)[C@@H]1O,inactive
17,COCCOCCOCCO,inactive
18,CN(C)CCOCCN(C)C,inactive
19,Cc1cccc(O)c1C,inactive
20,CCCCCCCC(=O)OC,inactive
21,CCCCC(CC)COC(=O)c1ccc(N(C)C)cc1 (stereo not given),inactive
